Inconclusive results are not listed. Calls of active or inactive are those of the source. Calls come from the whole dose curve; as a rule, active = well fitted curve in the direction sought with a large enough effect; inconclusive = small, poorly fitted or top-dose-only effect, or another doubt; inactive = no such curve, though single readings can be large; an effect the other way counts as inactive or inconclusive.
Legend:
[1] = qHTS to identify inhibitors of the type 1 interferon - major histocompatibility complex class I in skeletal muscle: primary screen against the NCATS Pharmaceutical Collection (AID 1347407);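 note: luminescence of HiBiT knocked into endogenous HLA-B as interferon-induced MHC class I level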
How it was run: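 Cells were seeded with 4 ng/ml IFN-beta, incubated 1 h, then dosed with compounds over eight 1:5 steps up to 46 uM final. After 24 h at 37 C, HiBiT lytic reagent was added and luminescence read after 10 min lysis in the dark.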

[2] = target: Protein phosphatase 1D (Homo sapiens) (UniProt O15297); assay: RapidFire Mass Spectrometry qHTS Assay for Modulators of WT P53-Induced Phosphatase 1 (WIP1) (AID 1347424);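 note: amount of dephosphorylated VEPPL-S-QETFS peptide product formed by WIP1; series mostly up to about 63 µM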
Chain of Protein phosphatase 1D (Homo sapiens) (O15297 whole entry, looked up): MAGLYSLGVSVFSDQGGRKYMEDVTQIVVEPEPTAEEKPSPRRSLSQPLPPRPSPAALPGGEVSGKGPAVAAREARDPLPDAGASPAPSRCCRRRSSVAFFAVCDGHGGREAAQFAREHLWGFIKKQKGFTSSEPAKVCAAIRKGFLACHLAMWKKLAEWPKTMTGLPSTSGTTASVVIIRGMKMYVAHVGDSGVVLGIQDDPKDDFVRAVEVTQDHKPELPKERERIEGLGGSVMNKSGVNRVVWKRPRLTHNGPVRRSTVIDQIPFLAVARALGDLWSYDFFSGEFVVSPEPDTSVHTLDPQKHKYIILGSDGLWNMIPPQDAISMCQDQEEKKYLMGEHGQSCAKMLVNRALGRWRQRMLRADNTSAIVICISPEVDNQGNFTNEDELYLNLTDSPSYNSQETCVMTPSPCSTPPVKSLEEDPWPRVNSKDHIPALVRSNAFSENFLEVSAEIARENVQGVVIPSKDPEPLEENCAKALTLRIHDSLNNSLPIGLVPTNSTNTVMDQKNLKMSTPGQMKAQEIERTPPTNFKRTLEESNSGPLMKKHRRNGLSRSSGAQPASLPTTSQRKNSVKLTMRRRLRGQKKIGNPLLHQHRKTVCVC
How it was run: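 10 nM WIP1 preincubated with compounds 1 hr at room temperature in pH 7.5 Tris buffer with 30 mM MgCl2, 1 mM TCEP; 2 uM VEPPL-pS-QETFS phosphopeptide for 5 min, formic acid quench; dephosphorylated product quantified by RapidFire MS against labelled standard.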

[3] = target: Protein phosphatase 1D (Homo sapiens) (UniProt O15297); assay: Rhodamine-PBP qHTS Assay for Modulators of WT P53-Induced Phosphatase 1 (WIP1) (AID 1347425)
How it was run: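 Steps: enzyme with Rh-PBP sensor and compounds, room-temperature incubation of 1 hr, baseline read, addition of VEPPL-pS-QETFS (10 uM final), kinetic fluorescence reads at 525/598 nm. Activity equals final minus baseline signal.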

Measured: Potency

C[C@@H]1C[C@H]2[C@@H]3CCC4=CC(=O)C=C[C@]4(C)[C@@]3(F)[C@@H](O)C[C@]2(C)[C@H]1C(=O)CO
inactive: all assays above

C[C@@H]1CN(CCCn2c3ccccc3c3ccccc32)C[C@H](C)N1
inactive: all assays above

CC(O)(P(=O)(O)O)P(=O)(O)O
inactive: all assays above

COc1cc2c(cc1OC)[C@@H]1CC(=O)[C@@H](CC(C)C)CN1CC2
inactive: all assays above

CN=C(NC#N)NCCSCc1csc(N=C(N)N)n1
inactive: all assays above

c1ccc(OCc2ccc(CCCN3CCOCC3)cc2)cc1
inactive: all assays above

NCCCC[C@H](N[C@@H](CCc1ccccc1)C(=O)O)C(=O)N1CCC[C@H]1C(=O)O
inactive: all assays above

COc1ccc(OC)c(C(O)CNC(=O)CN)c1 (stereo not drawn)
inactive: all assays above

O=C1c2ccccc2C(=O)C1c1ccccc1
inactive: all assays above

OC(CCN1CCCCC1)(c1ccccc1)c1ccccc1
inactive: all assays above

O=C(N/N=C/c1ccccc1O)c1ccncc1
inactive: all assays above

OC[C@H]1O[C@@H](n2cnc3c(=S)nc[nH]c32)[C@H](O)[C@@H]1O
inactive: all assays above

Cc1cc(N)c2cc(NC(=O)Nc3ccc4nc(C)cc(N)c4c3)ccc2n1
inactive: all assays above

CCCCN1CCCC1C(=O)Nc1c(C)cc(C)cc1C (stereo not drawn)
inactive: all assays above

Cc1c(C)n(Cc2ccccc2)c2ccc(C(=O)OCCN(C)C)cc12
inactive: all assays above

c1ccc(-c2ccc(C(c3ccccc3)n3ccnc3)cc2)cc1 (stereo not drawn)
inactive: all assays above

O=C1[C@H]2CCCC[C@H]2C(=O)N1CCCCN1CCN(c2nsc3ccccc23)CC1
inactive: all assays above

O=C(COc1ccc(Cl)cc1)N1CCN(Cc2ccc3c(c2)OCO3)CC1
inactive: all assays above

Nc1nc2ncc(CNc3ccc(C(=O)N[C@@H](CCC(=O)O)C(=O)O)cc3)nc2c(=O)[nH]1
inactive: all assays above

O=c1[nH]c(=O)n([C@H]2CCCO2)cc1F
inactive: all assays above

CC[C@@H](CO)NCCN[C@@H](CC)CO
inactive: all assays above

CCCCC1=NC2(CCCC2)C(=O)N1Cc1ccc(-c2ccccc2-c2nn[nH]n2)cc1
inactive: all assays above

CC(=O)OCC(=O)NCCCOc1cccc(CN2CCCCC2)c1
inactive: all assays above

CN1C(CCl)Nc2cc(Cl)c(S(N)(=O)=O)cc2S1(=O)=O (stereo not drawn)
inactive: all assays above

COc1cc2c(cc1OC)C(=O)C(CC1CCN(Cc3ccccc3)CC1)C2 (stereo not drawn)
inactive: all assays above

CCOC(=O)OC(C)OC1=C(C(=O)Nc2ccccn2)N(C)S(=O)(=O)c2ccccc21 (stereo not drawn)
inactive: all assays above

CC(=O)c1ccc2c(c1)N(CCCN1CCC(CCO)CC1)c1ccccc1S2
inactive: all assays above

Cc1ccc(O)c2ncccc12
inactive: all assays above

COc1ccc(C2C(=O)c3ccccc3C2=O)cc1
inactive: all assays above

CCOC(=O)[C@H](CCc1ccccc1)N[C@@H](C)C(=O)N1Cc2ccccc2C[C@H]1C(=O)O
inactive: all assays above

Clc1ccc2c(c1)CCc1cccnc1C2=C1CCNCC1
inactive: all assays above

CCCCCCC[N+](CC)(CC)CCCCc1ccc(Cl)cc1
inactive: all assays above

CC[N+](CC)(CCNC(=O)C(=O)NCC[N+](CC)(CC)Cc1ccccc1Cl)Cc1ccccc1Cl
inactive: all assays above

CC(=O)OCC(=O)[C@@]1(O)[C@H](C)C[C@H]2[C@@H]3CCC4=CC(=O)C=C[C@]4(C)[C@@]3(F)[C@@H](O)C[C@@]21C
inactive: all assays above

OC[C@@H](O)[C@@H](O[C@@H]1O[C@H](CO)[C@H](O)[C@H](O)[C@H]1O)[C@H](O)[C@@H](O)CO
inactive: all assays above

Cc1ccc(Nc2c(F)cccc2Cl)c(CC(=O)O)c1
inactive: all assays above

— PubChem BioAssay (NCATS)
